This passage reports growth results from PubChem BioAssay (NCI).

Among the test systems are HCT-15 colon; HT29 colon; SNB-75 CNS; SNB-19 CNS; U251 CNS; PC-3 prostate; SK-MEL-5 melanoma; UACC-62 melanoma; LOX IMVI melanoma; SK-MEL-28 melanoma; SK-MEL-2 melanoma; EKVX NSCLC; SN12C renal; UO-31 renal; TK-10 renal; ACHN renal; CAKI-1 renal; A498 renal; CCRF-CEM leukemia; MOLT-4 leukemia.
Holding throughout (assay): NCI-60 one-dose screen, 48 h (100 = growth as untreated, 0 = no growth, -100 = all killed)
Holding throughout (details): 10 µM unless noted

About 83,000 compounds went through this panel and 20% of them were active in at least one assay; those are over-represented in the sample as a whole.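 Single-concentration screen, 48 h exposure, 96-well plates. Endpoint: percent growth. Below 10 = active.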 Values without a mark were called inactive. Calls of active or inactive are those of the source.

`COc1nc2ccc(C)cc2cc1/C=[N+](\[O-])c1ccccc1`: the growth with HCT-15 colon is 77.2%; in the test on HT29 colon, 95.1%; with SNB-75 CNS it was 79.5%; in the test with SNB-19 CNS, 86.6%; in the test on U251 CNS it was 95.4%; in the test with PC-3 prostate, 68.2%. Moreover, the growth with SK-MEL-5 melanoma is 96.2%; with UACC-62 melanoma, 76.6%; in the test with LOX IMVI melanoma it was 77.8%; in the test with SK-MEL-28 melanoma it was 97.6%; in the test on SK-MEL-2 melanoma, 100%; with EKVX NSCLC it was 77.8%. The growth in the test with SN12C renal was 90.1%; in the test with UO-31 renal it was 59.4%; in the test on TK-10 renal it was 116%; in the test on ACHN renal it was 83.5%; in the test on CAKI-1 renal, 82.3%; with A498 renal, 75.6%. The growth in the test on CCRF-CEM leukemia was 46.6%; in the test on MOLT-4 leukemia, 82.8%.

For `COc1ccc2c(c1)CC[C@@H]1[C@@H]2CC[C@]2(C)C3C(=CCC4C(=O)N(c5ccccc5)C(=O)C43)C[C@@H]12` (some centres not stated), the growth in the test on HCT-15 colon is 88.5%; with HT29 colon, 71.3%; in the test on SNB-75 CNS, 79.8%; in the test on SNB-19 CNS it was 108%; in the test on U251 CNS, 87.5%; in the test with PC-3 prostate, 51.1%. The growth was 89.9% in the test with SK-MEL-5 melanoma; 64.5% with UACC-62 melanoma; 83.6% in the test on LOX IMVI melanoma; 105% in the test with SK-MEL-28 melanoma; 95.7% with SK-MEL-2 melanoma; 93% with EKVX NSCLC. The growth in the test on SN12C renal was 108%; in the test on UO-31 renal, 74.3%; with TK-10 renal it was 105%; in the test on ACHN renal, 80.8%; in the test on CAKI-1 renal, 71.7%; in the test with A498 renal, 114%. Besides, the growth in the test with CCRF-CEM leukemia was 66.7%; in the test with MOLT-4 leukemia it was 74.2%.

As for `N=c1c2c(-c3ccccc3)c(-c3ccccc3)oc2ncn1NC(=O)c1cccnc1`, the growth in the test on HCT-15 colon is 95.6%; in the test on HT29 colon, 104%; with SNB-75 CNS, 105%; with SNB-19 CNS it was 96.4%; with U251 CNS, 102%; in the test on PC-3 prostate, 93.6%. Besides, the growth with SK-MEL-5 melanoma is 93.4%; in the test with UACC-62 melanoma it was 104%; with LOX IMVI melanoma, 95%; in the test on SK-MEL-28 melanoma, 119%; in the test on SK-MEL-2 melanoma, 111%; in the test on EKVX NSCLC, 96.1%. For the same compound, the growth with SN12C renal is 102%; in the test with UO-31 renal it was 75.9%; with TK-10 renal it was 112%; in the test with ACHN renal it was 109%; with CAKI-1 renal it was 93.8%; in the test on A498 renal, 73.6%. The growth was 84% with CCRF-CEM leukemia and 89.9% in the test with MOLT-4 leukemia.

With `c1ccc(-c2cc(-c3cc(-c4ccccc4)on3)no2)cc1`, the growth is 17.5% with HCT-15 colon; 21.2% in the test with HT29 colon; 123% with SNB-75 CNS; 101% with SNB-19 CNS; 73.8% in the test on U251 CNS; 128% with PC-3 prostate. The growth in the test with SK-MEL-5 melanoma is 101%; in the test on UACC-62 melanoma it was 89.7%; in the test with LOX IMVI melanoma it was 69.2%; in the test on SK-MEL-28 melanoma it was 102%; with SK-MEL-2 melanoma, 20.5%; in the test on EKVX NSCLC, 121%. Moreover, the growth in the test on SN12C renal is 92.9%; with UO-31 renal it was 92.1%; in the test with TK-10 renal, 104%; in the test with CAKI-1 renal, 35.5%; in the test on A498 renal, 97.6%; in the test with CCRF-CEM leukemia, 81.9%. For the same compound, the growth with MOLT-4 leukemia is 63.7%.

For the compound `COc1ccc(Cl)cc1Nc1nc(C(F)(F)F)ccc1C(=O)N/N=C/c1ccc(N(C)C)cc1`, the growth in the test with HCT-15 colon is 87.3%; with HT29 colon, 107%; in the test on SNB-75 CNS, 88.8%; with SNB-19 CNS, 86%; with U251 CNS, 92.6%; in the test on PC-3 prostate, 97.3%. Also, the growth was 95.6% with SK-MEL-5 melanoma; 102% in the test on UACC-62 melanoma; 95.2% with LOX IMVI melanoma; 88.2% with SK-MEL-28 melanoma; 82.5% in the test with SK-MEL-2 melanoma; 121% in the test on EKVX NSCLC. The growth with SN12C renal is 98.2%; with UO-31 renal, 98.3%; in the test on TK-10 renal, 95.9%; with ACHN renal it was 96.6%; with A498 renal, 109%; in the test with CCRF-CEM leukemia, -17.6% (active). The growth in the test with MOLT-4 leukemia is 90.4%.

`C=CCN1C=CC(=O)[C@H](O[Si](C)(C)C(C)(C)C)[C@@H]1/C=C/c1ccccc1`: the growth is -70.7% [100 µM] (active) in the test with HCT-15 colon; -73% [100 µM] (active) in the test with HT29 colon; -87.9% [100 µM] (active) in the test on SNB-75 CNS; -92% [100 µM] (active) in the test on SNB-19 CNS; -39.6% [100 µM] (active) in the test on U251 CNS; -76.2% [100 µM] (active) in the test on PC-3 prostate. For the same compound, the growth was -84.9% [100 µM] (active) in the test on SK-MEL-5 melanoma; -78.2% [100 µM] (active) with UACC-62 melanoma; -43.9% [100 µM] (active) with LOX IMVI melanoma; -68.2% [100 µM] (active) with SK-MEL-28 melanoma; -57% [100 µM] (active) in the test on SK-MEL-2 melanoma; -48% [100 µM] (active) with EKVX NSCLC. Also, the growth was -74% [100 µM] (active) with SN12C renal; -73.4% [100 µM] (active) in the test with UO-31 renal; -64.6% [100 µM] (active) with TK-10 renal; -72.5% [100 µM] (active) with CAKI-1 renal; -88.8% [100 µM] (active) in the test with A498 renal; -33.8% [100 µM] (active) in the test with CCRF-CEM leukemia. Also, in the test on MOLT-4 leukemia, the growth was -30.4% [100 µM] (active).
